D2 PAM-1 = Beta-Arrestin HTS for Positive Allosteric Modulators of the Human D2 Dopamine Receptor: Potentiators. AID 624464, 2012. D(2) dopamine receptor (Homo sapiens), P14416. potentiation, % (concentration not given with the values). DiscoveRx D2 beta-arrestin cells, luminescence, 90 min; 100% = 57 uM dopamine signal. actives 0.23% (n = 360,000); in the data active means potentiation above about 50%; inconclusive means mostly about 30% to 49%
Target sequence (P14416 whole entry, looked up): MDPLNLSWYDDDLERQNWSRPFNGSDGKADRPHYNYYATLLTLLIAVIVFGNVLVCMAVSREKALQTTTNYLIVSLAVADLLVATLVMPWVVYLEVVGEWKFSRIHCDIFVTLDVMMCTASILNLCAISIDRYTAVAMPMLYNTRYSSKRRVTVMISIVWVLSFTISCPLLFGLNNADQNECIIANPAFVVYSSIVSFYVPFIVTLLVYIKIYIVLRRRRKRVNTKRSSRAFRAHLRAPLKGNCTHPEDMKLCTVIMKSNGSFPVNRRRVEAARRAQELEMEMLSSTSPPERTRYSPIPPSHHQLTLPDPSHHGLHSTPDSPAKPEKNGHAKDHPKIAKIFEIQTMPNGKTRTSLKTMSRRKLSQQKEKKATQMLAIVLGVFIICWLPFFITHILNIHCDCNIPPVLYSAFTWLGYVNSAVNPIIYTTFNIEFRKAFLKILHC
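D2 cells co-treated with compound plus 50 nM dopamine (EC20) for 90 min at 37 deg C to detect potentiation. Beta-arrestin recruitment was read as enzyme-fragment luminescence after 1 h at ambient temperature. Full response was set by 57 uM dopamine.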
D2 ag-1 = HTS Assay for Allosteric Agonists of the Human D2 Dopamine Receptor: Primary Screen for Agonists; D(2) dopamine receptor (Homo sapiens), P14416; HEK293 T-REx D2 cells, calcium flux agonist mode; activation, % at 2 µM; actives 0.53% (n = 340,000); AID 485358, 2010;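 active means activation over 3 SD above normal in the single-dose calcium agonist read, cut at about 30% in these data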
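Agonism is scored from calcium flux in a force-coupled, inducible HEK293 cell line expressing D2, read kinetically for 180 s after compound addition against dopamine controls.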
D2 ag-2 = Beta-Arrestin HTS for Positive Allosteric Modulators of the Human D2 Dopamine Receptor: Agonists. D(2) dopamine receptor (Homo sapiens), P14416. DiscoveRx PathHunter D2 beta-arrestin, luminescence, 90 min; 100% = 57 uM dopamine signal. activation, % (no concentration beside the values). actives 0.084% (n = 360,000); in the data active means activation above about 40%; inconclusive means between about 15% and that limit
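Agonist mode: compounds alone added to overnight-plated D2 PathHunter cells for 90 min at 37 C, with 57 uM final dopamine (EC100) defining full response. Beta-arrestin recruitment detected by chemiluminescent reagent, read after 1 h at ambient temperature.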
D2 antag = HTS Assay for Allosteric Antagonists of the Human D2 Dopamine Receptor: Primary Screen for Antagonists; inhibition, % at 10 µM; actives 2% (n = 340,000); HEK293 TREx D2 cells, calcium flux, dopamine EC80; AID 485344, 2010; D(2) dopamine receptor (Homo sapiens), P14416; in the data active means inhibition above about 30%; inactive means below that, where a call was filed
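Dopamine at EC80 is the agonist stimulus; test compounds precede it by 180 s. Calcium flux read kinetically in a force-coupled, inducible HEK293 T-REx D2 cell line.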
D2 PAM-2 = HTS Assay for Positive Allosteric Modulators of the Human D2 Dopamine Receptor: Primary Screen for Potentiators; D(2) dopamine receptor (Homo sapiens), P14416; HEK293 T-REx D2, calcium flux, EC20 dopamine potentiation; potentiation, % at 10 µM; actives 0.34% (n = 340,000);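 active means potentiation over 3 SD above the plate norm, cut at about 30% in these data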
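Calcium flux readout, no-wash dye, 1 read/s. Inducible HEK293 Trex D2 line, overnight 30 C. Compound alone 180 s (agonist flags), then EC20 dopamine, another 180 s to score potentiation.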
D3 ag = qHTS of D3 Dopamine Receptor Agonist: D3 Dopamine Receptor B-arrestin Agonist Confirmatory Assay; actives 4% (n = 2,300); Potency, µM (top dose mostly 76.9 µM), actives largely listed as activators; shares compounds with D2 ag-1; DiscoveRx D3 beta-arrestin cells, luminescence, 90 min; AID 720506, 2013; further: nearly all actives have a fitted effect of over 70% in size
D2 ag-3 = qHTS of D3 Dopamine Receptor Agonist: D2 Dopamine Receptor B-arrestin Agonist Counterscreen; DiscoveRx PathHunter D2 beta-arrestin, luminescence, 90 min; response scale: percent relative to full dopamine signal; shares compounds with D2 ag-1; actives 5.9% (n = 2,300); Potency, µM (highest dose often 76.9 µM), most hits filed as activators; further: nearly all actives have a fitted effect of over 70% in size
Numbers stand for hits; 0 = inactive; ? = inconclusive; - = no result shown; ! = a repeat was not active. Hits are enriched below; roughly 2.4% of the tested compounds scored in any of these assays. Unless noted, the call rests on the fitted dose curve; in most records, active means well fitted activation curve with a large enough effect; inconclusive means small, poorly fitted or top-dose-only effect; inactive means flat fitted curve, though single readings scatter.

SMILES	D2 PAM-1	D2 ag-1	D2 ag-2	D2 antag	D2 PAM-2	D3 ag	D2 ag-3
Cc1ccc(Cn2cc(C(=O)c3ccc4c(c3)OCO4)c(=O)c3cc(C)ccc32)cc1	-	0	-	-	0	-	-
COC(=O)c1cc(S(=O)(=O)NCCN2CCN(c3ccccc3F)CC2)c[nH]1	0	0	0	73.2	0	0	0
CCc1ccccc1NC(=O)Nc1cc(C(=O)NCc2cccc(F)c2)ccc1N1CCCC1	-	0	-	-	0	-	-
CC(C)Oc1ccc(CNC(=O)CN2C(=O)CCn3nc(-c4cn(C)c5ccccc45)cc32)cc1	-	0	-	-	0	-	-
CN1CCN(/C=N/c2sc3c(c2C#N)CCCCC3)CC1	0	0	0	0	0	-	-
Cc1ccc(Nc2nc(N)nc(CN3CCN(C(=O)c4ccco4)CC3)n2)cc1Cl	0	67	?	38	0	0	?
CC1CC(C)CN(CCOc2ccc(Cl)cc2Cl)C1 (stereo not drawn)	0	-	0	-	-	-	-
CSCCC(NS(=O)(=O)c1ccc(Cl)c(Cl)c1)C(=O)O (stereo not drawn)	0	0	0	0	0	-	-
CC(C)(C)c1ccc(OCC(O)CN2CCN(c3ccccn3)CC2)cc1 (stereo not drawn)	55.5	86.0	?	86.6	0	?	15.8µM
COc1ccc(N(CC(=O)NCCOc2ccccc2)S(=O)(=O)c2ccc(C)cc2)cc1	0	0	0	0	0	0	0
COc1ccc(C(=N/O)/C(=N/O)c2ccc(OC)cc2)cc1	0	0	0	40	0	0	0
COc1ccc(-n2c(C)cc(C)c(C(C)=O)c2=S)cc1	0	54	0	0	0	0	0
CCc1noc(C)c1C(=O)N1CCN(S(=O)(=O)c2ccc(Cl)cc2)CC1	0	0	0	0	0	-	-
Cc1ccc(N2C(=O)c3cccc4c([N+](=O)[O-])ccc(c34)C2=O)c2cccnc12	0	0	0	0	0	-	-
O=C(Cn1ncc2c3ccccc3n(Cc3cccc(Cl)c3)c2c1=O)N1CCCCCC1	-	0	-	-	0	-	-
O=C(OCCN1C(=O)c2cccc3c(N4CCOCC4)ccc(c23)C1=O)c1ccccc1Cl	0	-	0	-	0	?	?
Cc1nn2c(C)c(C(=O)NCC(C)c3ccccc3)cnc2c1-c1ccccc1 (stereo not drawn)	-	0	-	-	0	-	-
CCc1ccccc1NC(=O)c1sc(-n2nc(C)c(Cc3ccccc3)c2C)nc1C	-	0	-	-	0	-	-
Cc1ncc(C[n+]2csc(CCO)c2C)c(N)n1	0	55!	0	68!	0	0	0
COc1ccc(OC)c2sc(NC(=O)c3ccc(S(=O)(=O)N4CCCC4)cc3)nc12	-	0	-	-	0	-	-
CSc1c(CC(=O)Nc2ccccc2C(F)(F)F)n(Cc2ccccc2)c2ccccc12	0	0	0	0	0	0	0
OC(COc1ccc2c(c1)CCC2)CN1CCN(c2ccccc2F)CC1 (stereo not drawn)	0	0	0	0	0	-	-
COC(=O)CN1C(=O)CSc2ccc(S(=O)(=O)Nc3cccc(C)c3)cc21	-	0	-	-	-	-	-
CN(Cc1ccccc1)C(=O)c1[nH]cnc1C(=O)NCCCCCNC(=O)OC(C)(C)C	0	0	0	0	0	0	0
O=C(Nc1ccc(C(=O)NCCCN2CCN(c3ccccc3)CC2)cc1)C1=CSCCO1	0	82	44	81	0	0	?
SMILES	D2 PAM-1	D2 ag-1	D2 ag-2	D2 antag	D2 PAM-2	D3 ag	D2 ag-3
CCN1C=C(Cc2cccs2)C2=C(C1)C(c1cccs1)C(C#N)=C(N)O2 (stereo not drawn)	0	44	0	81	0	0	0
Cc1cccc(N2C(=O)c3cccc4c(N(C)CCO)ccc(c34)C2=O)c1	0	0	0	0	0	0	0
CCCCc1c(O)nc(N2CCN(Cc3ccccc3)CC2)[nH]c1=O	0	-	0	-	-	-	-
CC(C)(C)NC(=O)c1cc2c(ccc3ccccc32)oc1=O	0	-	0	-	-	?	0
COC(=O)c1sccc1NC(=O)Nc1ccc(C)c(C)c1	0	0	0	0	0	-	-
CN1CCC(=C2c3ccccc3CC(=O)c3sccc32)CC1	0	0	0	0	0	-	-
O=C(c1ccco1)N1CCN(CCCCOc2ccc(F)cc2)CC1	0	-	?	-	-	1µM	?
CCc1cc2ccc(C)cc2nc1SCC(=O)Nc1cc(C)on1	0	0	0	0	0	-	-
O=C(COc1ccccc1Cl)NNC(=O)Cn1[nH]c(=O)c2ccccc2c1=O	0	0	0	0	0	0	0
Cc1ccc(NS(=O)(=O)c2ccc3[nH]c4c(c3c2)CCCCCC4)cc1	-	0	-	-	0	-	-
Cc1ccsc1CN1CCN(c2ccccn2)CC1	?	79	50	77	0	?	2.5µM
Cc1nn(-c2ccc(N3CCCC3)nn2)c(C)c1CCC(=O)N1CCN(c2ccccc2)CC1	-	0	-	-	0	-	-
COc1ccc(CN2CCC(C(=O)Nc3ccc(Oc4ccccc4)nc3)CC2)cc1F	0	0	0	0	0	-	-
CCCCOc1ccc(C(=O)NCCc2sc3nc(-c4ccc(OC)cc4)nn3c2C)cc1	-	0	-	-	0	-	-
Cc1ccc(NC(=O)CN2C(=O)c3cccnc3Sc3ccccc32)cc1C	-	0	-	-	0	-	-
COc1ccc(-c2nc(SCC(=O)NCCCc3ccccc3)n[nH]2)cc1	-	0	-	-	0	-	-
CCCN(C(=O)c1sc2nc3n(c(=O)c2c1C)CCCC3)c1ccccc1C	-	0	-	-	0	-	-
COc1ccc(/C(O)=C/c2nc3ccc(C(=O)NCCc4cccc(C)c4)cc3[nH]c2=O)cc1OC	0	0	0	0	0	0	?
Cc1nc2c(C#N)c(C)[nH]n2c(=O)c1Cc1ccccc1	0	0	0	0	0	-	-
O=C1CSc2ccc(S(=O)(=O)NCc3ccc(F)cc3)cc2N1	0	0	0	0	0	-	-
Cc1ccc(-n2c(=O)c3c4c(sc3n(CC(=O)c3ccc(Cl)cc3)c2=O)CCC4)cc1C	-	-	-	-	0	-	-
CC(COc1ccccc1)N1CCC(CO)(Cc2ccccc2)CC1 (stereo not drawn)	0	68	?	85	0	0	?

Assay outcomes deposited in PubChem BioAssay by National Center for Advancing Translational Sciences (NCATS).
